Assay results published in the supplement of paper PMC11732987, “Enantioselective OTUD7B fragment discovery through chemoproteomics screening and high-throughput optimisation” (Communications Chemistry, 2025).

Columns and labels:
Experiment in all cases: log2 ratio of Biotin-Ahx-Ub-VS probe labelling (fragment/DMSO); higher = less target engagement (more negative = stronger competition), active = hit call of the paper (q ≤ 0.05, log2 ratio ≤ -1)
Conditions in all cases: compound concentration: 200 uM; treatment time: 3 h
USP19 = biological target: T1, USP19 (UniProt O94966)
T1 sequence (whole entry): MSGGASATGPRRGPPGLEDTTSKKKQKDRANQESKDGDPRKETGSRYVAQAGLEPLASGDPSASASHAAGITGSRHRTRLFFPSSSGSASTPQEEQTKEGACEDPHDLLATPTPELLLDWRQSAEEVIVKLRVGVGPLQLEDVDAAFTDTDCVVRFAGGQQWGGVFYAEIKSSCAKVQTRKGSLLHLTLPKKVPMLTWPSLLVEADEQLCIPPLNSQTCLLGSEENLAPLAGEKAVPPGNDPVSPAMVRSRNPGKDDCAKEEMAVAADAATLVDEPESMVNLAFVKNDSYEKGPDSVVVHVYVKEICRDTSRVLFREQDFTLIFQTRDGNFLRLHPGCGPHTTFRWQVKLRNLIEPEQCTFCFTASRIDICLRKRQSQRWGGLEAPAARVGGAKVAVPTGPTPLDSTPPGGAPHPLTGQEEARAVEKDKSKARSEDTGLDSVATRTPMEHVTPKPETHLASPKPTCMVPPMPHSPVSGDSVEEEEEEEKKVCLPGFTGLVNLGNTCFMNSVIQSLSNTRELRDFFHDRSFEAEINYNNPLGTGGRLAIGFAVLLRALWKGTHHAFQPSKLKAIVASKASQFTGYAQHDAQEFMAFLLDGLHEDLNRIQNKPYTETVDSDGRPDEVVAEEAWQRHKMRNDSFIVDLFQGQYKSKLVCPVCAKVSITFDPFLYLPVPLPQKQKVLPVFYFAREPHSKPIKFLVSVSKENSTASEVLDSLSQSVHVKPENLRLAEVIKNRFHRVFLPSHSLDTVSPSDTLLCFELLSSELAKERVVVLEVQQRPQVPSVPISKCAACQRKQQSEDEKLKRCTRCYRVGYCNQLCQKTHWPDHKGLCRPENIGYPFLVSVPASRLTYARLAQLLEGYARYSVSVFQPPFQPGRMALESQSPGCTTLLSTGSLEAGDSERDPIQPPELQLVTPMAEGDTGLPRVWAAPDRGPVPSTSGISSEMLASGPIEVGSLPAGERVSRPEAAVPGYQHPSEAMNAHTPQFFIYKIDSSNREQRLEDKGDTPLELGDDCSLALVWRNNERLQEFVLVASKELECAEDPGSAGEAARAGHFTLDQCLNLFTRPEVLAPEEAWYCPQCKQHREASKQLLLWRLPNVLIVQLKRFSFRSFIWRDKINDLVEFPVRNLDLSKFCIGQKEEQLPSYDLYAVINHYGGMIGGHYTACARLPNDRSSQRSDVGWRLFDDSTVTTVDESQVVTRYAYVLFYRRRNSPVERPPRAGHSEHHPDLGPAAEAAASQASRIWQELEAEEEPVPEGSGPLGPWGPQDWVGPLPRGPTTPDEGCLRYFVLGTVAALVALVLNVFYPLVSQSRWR
Summary of the method: (§1)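 Fragment (200 µM) or vehicle was incubated for 3 h with triplicate HEK293T lysate samples of 495 µg, which were then treated with Biotin-Ahx-Ub-VS at 0.5 µM final for 1 h. Labelled DUBs were enriched on NeutrAvidin, digested with LysC and trypsin, and analysed by diaPASEF LC-MS/MS. Values are average log2 fragment/vehicle ratios from an unpaired t-test on global-median-normalised Spectronaut label-free quantities, using proteins with ≥2 unique peptides.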

USP22 = biological target: T2, USP22 (UniProt Q9UPT9)
T2 sequence (whole entry): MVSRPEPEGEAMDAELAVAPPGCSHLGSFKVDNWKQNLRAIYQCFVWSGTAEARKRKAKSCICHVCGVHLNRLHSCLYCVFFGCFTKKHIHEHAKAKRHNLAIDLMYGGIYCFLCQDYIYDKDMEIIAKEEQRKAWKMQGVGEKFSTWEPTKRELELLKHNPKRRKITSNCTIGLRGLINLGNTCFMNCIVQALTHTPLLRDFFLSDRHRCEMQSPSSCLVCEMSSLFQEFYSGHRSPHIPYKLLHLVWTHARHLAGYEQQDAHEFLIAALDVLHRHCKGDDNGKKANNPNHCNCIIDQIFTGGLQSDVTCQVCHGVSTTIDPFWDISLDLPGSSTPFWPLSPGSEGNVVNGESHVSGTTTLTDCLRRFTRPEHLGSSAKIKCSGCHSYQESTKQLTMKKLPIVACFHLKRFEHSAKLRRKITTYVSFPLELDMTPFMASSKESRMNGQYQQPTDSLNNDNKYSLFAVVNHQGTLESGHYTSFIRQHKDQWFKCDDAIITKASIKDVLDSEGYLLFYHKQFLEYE
Summary of the method: as §1

USP24 = USP24 (UniProt Q9UPU5)
Summary of the method: as §1

USP25 = biological target: T3, USP25 (UniProt Q9UHP3)
T3 sequence (whole entry): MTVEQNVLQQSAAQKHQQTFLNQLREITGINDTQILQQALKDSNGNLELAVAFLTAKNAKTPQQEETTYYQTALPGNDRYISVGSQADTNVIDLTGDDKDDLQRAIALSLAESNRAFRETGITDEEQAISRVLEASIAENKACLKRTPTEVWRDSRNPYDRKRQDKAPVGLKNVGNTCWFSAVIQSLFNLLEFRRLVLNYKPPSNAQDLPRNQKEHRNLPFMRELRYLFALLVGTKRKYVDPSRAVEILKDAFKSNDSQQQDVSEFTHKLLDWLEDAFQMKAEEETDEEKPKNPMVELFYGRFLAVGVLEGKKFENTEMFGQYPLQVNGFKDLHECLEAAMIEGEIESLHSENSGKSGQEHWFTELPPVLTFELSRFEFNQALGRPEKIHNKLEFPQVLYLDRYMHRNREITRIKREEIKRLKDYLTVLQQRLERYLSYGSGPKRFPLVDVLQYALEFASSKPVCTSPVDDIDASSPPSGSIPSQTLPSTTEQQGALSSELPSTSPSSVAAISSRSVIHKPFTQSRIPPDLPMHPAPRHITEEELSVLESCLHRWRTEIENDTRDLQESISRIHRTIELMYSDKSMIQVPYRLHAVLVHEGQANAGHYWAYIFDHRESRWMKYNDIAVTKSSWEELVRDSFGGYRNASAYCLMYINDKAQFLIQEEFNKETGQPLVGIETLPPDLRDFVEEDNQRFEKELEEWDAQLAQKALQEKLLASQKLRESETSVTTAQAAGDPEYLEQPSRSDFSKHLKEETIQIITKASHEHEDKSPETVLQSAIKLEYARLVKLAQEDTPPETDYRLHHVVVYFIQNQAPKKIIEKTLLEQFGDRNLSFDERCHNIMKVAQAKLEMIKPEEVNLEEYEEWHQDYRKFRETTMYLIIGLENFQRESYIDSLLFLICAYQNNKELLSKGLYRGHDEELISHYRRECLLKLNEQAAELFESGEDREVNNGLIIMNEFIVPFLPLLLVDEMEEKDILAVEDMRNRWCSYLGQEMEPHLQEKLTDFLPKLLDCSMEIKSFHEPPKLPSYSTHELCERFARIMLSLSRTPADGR
Summary of the method: as §1

USP28 = biological target: T4, USP28 (UniProt Q96RU2)
T4 sequence (whole entry): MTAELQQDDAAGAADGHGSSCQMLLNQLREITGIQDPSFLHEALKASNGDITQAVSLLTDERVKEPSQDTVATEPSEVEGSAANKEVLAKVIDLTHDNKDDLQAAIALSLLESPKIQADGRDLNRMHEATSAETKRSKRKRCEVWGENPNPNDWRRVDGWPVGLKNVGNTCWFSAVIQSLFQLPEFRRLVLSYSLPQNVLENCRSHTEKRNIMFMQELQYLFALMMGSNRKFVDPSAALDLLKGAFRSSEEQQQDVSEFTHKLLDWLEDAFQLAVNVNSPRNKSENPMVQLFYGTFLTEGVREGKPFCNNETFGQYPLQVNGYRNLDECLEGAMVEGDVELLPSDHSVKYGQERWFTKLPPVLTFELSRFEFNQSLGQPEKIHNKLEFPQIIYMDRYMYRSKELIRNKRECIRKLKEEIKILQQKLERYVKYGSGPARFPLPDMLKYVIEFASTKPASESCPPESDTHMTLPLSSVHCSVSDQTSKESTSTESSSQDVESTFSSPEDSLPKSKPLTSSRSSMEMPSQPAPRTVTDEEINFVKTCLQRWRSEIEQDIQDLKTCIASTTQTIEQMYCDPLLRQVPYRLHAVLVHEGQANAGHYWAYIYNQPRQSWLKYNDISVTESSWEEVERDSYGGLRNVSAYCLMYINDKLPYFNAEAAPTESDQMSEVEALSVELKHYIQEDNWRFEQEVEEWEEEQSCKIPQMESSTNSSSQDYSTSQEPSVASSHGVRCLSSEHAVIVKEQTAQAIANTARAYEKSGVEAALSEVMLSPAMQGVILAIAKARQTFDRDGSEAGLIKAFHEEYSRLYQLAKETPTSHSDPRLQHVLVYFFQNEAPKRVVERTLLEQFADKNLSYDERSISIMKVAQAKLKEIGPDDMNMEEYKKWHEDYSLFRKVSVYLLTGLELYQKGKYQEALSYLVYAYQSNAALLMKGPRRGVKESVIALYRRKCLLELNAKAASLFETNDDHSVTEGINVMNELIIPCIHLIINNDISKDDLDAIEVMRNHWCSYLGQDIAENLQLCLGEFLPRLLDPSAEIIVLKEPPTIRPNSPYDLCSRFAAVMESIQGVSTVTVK
Summary of the method: as §1

Measured: log2 ratio of Biotin-Ahx-Ub-VS probe labelling

Chain of USP24 (Q9UPU5 whole entry): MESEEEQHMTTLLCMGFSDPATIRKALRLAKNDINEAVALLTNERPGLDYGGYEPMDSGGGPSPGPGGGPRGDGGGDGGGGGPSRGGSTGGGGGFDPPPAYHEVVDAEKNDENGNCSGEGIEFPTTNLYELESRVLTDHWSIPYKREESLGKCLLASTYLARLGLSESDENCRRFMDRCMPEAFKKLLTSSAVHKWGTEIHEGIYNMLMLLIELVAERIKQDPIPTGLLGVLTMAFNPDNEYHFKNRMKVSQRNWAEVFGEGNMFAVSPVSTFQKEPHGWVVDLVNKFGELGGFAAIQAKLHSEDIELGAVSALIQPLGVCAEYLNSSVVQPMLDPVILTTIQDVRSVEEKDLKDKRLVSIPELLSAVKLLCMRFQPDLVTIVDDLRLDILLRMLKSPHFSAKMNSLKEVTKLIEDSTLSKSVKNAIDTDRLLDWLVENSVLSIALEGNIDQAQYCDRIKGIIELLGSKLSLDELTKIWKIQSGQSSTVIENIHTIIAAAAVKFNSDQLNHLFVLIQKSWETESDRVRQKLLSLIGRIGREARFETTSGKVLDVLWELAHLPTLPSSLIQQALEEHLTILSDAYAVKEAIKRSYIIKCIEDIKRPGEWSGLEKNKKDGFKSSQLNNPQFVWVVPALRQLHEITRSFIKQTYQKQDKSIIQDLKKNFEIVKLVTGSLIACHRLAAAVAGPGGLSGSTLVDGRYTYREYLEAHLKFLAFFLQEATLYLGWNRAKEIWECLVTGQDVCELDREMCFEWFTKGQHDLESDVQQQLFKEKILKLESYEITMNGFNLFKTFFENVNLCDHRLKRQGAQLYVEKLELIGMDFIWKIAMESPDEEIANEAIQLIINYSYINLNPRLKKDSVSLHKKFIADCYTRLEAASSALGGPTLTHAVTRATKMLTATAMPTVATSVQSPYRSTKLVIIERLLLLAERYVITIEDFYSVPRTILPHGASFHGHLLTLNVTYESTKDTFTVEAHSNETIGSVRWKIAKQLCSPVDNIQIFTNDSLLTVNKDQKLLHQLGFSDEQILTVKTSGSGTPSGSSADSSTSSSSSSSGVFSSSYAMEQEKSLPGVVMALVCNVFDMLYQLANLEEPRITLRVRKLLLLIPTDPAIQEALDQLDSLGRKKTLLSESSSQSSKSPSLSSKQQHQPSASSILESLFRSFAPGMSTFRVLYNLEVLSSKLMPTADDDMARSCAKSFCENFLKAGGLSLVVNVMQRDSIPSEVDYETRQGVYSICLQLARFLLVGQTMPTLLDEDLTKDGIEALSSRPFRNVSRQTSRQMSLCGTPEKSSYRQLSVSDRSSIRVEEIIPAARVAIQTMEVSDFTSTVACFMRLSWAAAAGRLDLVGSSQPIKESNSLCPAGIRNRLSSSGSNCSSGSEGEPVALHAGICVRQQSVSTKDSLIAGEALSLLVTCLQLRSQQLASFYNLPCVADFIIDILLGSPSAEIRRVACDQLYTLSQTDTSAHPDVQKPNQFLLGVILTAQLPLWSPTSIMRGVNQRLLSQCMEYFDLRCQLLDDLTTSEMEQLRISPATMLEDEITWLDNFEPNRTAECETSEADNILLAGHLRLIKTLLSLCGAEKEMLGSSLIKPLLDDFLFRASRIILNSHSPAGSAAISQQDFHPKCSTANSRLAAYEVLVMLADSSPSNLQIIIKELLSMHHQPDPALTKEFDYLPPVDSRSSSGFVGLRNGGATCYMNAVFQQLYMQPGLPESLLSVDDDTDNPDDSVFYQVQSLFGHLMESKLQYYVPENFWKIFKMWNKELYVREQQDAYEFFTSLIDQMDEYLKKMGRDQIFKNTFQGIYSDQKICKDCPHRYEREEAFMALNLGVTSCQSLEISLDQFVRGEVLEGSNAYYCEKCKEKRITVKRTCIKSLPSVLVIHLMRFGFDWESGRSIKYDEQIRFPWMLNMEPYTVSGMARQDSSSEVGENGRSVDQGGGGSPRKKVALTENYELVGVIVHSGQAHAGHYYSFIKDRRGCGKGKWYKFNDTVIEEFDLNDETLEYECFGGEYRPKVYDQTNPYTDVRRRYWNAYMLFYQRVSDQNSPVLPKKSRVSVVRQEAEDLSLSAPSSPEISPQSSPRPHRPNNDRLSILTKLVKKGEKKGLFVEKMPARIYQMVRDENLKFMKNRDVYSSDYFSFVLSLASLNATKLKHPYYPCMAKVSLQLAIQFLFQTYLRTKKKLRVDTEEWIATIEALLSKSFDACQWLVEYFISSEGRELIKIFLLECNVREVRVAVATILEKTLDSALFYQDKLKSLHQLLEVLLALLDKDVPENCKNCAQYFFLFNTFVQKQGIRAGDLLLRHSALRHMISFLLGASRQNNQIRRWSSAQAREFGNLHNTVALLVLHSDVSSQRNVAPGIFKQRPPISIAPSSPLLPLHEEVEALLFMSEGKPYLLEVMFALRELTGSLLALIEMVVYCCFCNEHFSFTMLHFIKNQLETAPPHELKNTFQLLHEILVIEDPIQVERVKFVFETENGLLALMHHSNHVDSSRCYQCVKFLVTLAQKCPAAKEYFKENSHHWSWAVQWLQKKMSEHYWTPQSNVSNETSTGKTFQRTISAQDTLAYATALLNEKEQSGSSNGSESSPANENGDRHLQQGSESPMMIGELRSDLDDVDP

CC1(NC(=O)CCl)CCS(=O)(=O)C1 (stereo not given)
inactive: USP19 -0.59 | USP22 -0.238 | USP24 -0.659 | USP25 -0.695 | USP28 -0.835
